Reference: PubChem BioAssay (EPA / NIEHS)
Records with an inconclusive call do not appear. Active and inactive are the calls of the source. Rule for the calls, unless noted: active = hit-call score of the fitted dose curve at least 0.9, where 1 is the maximum; inactive = score below 0.9.

Columns and labels:
[1] = target: Retinoic acid receptor RXR-alpha (Homo sapiens) (UniProt P19793); experiment: ATG_RXRa_TRANS: Attagene TRANS-FACTORIAL HepG2 Assay for human Retinoid X Receptor alpha (RXRa) (AID 2283012; active = hit-call score of the fitted dose curve at least 0.9, where 1 is the maximum)
Summary of the method: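 HepG2 cells transiently transfected with GAL4-UAS reporter units and chimeric RXRa-Gal4 protein, treated 24 h. Reporter mRNA measured by RT-PCR, fluorescent labelling, HpaI digestion and capillary electrophoresis. Induction fitted against DMSO.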

[2] = read-out: E-selectin (Homo sapiens) (UniProt P16581); experiment: BSK_3C_Eselectin: BioMAP Diversity Plus: 3C Assay for Eselectin Biomarker Activity (AID 2283015); conditions: primary human endothelial cells (HUVEC); actives raise or lower the signal
Summary of the method: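 Primary human umbilical vein endothelial cells (3C system) were dosed with chemical and cell-surface E-selectin measured by ELISA 24 h later. Bidirectional curve fitting used DMSO as negative control and baseline.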

[3] = read-out: Interleukin-1 alpha (IL1a), IL1A (gene 3552); experiment: BSK_BE3C_IL1a: BioMAP Diversity Plus: BE3C Assay for Interleukin-1 alpha (IL1a) Biomarker Activity (AID 2283016); conditions: primary human bronchial epithelial cells; actives raise or lower the signal
Summary of the method: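 Human primary bronchial epithelial cells, 24 h chemical exposure; IL-1a quantified by ELISA, fitted bidirectionally against DMSO. Cytotoxicity assessed in parallel by SRB total-protein staining at the time of measurement.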

[4] = read-out: Monocyte Chemoattractant Protein-1 (MCP1), CCL2 (gene 6347); experiment: BSK_3C_MCP1: BioMAP Diversity Plus: 3C Assay for Monocyte Chemoattractant Protein-1 (MCP1) Biomarker Activity (AID 2283017); conditions: primary human endothelial cells (HUVEC); actives raise or lower the signal
Summary of the method: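 Primary human umbilical vein endothelial cells (3C system) were exposed to test chemical for 24 h, after which MCP-1 was quantified by ELISA. Activity was fitted bidirectionally against DMSO as negative control and baseline.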

[5] = read-out: Monocyte Chemoattractant Protein-1 (MCP1), CCL2 (gene 6347); experiment: BSK_4H_MCP1: BioMAP Diversity Plus: 4H Assay for Monocyte Chemoattractant Protein-1 (MCP1) Biomarker Activity (AID 2283018); conditions: primary human endothelial cells (HUVEC); actives raise or lower the signal
Summary of the method: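 Human umbilical vein endothelial cells (4H system) exposed to chemicals for 24 h in 96-well format. MCP-1 measured by ELISA; bidirectional fitting against DMSO, with SRB total-protein staining in parallel cultures for cytotoxicity.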

[6] = read-out: Monokine induced gamma interferon (MIG), CXCL9 (gene 4283); experiment: BSK_3C_MIG: BioMAP Diversity Plus: 3C Assay for Monokine induced gamma interferon (MIG) Biomarker Activity (AID 2283021); conditions: primary human endothelial cells (HUVEC); actives raise or lower the signal;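 for AC50: MIG protein level measured by immunoassay in the treated endothelial cultures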
Summary of the method: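 HUVEC primary endothelial cultures dosed with chemical; MIG quantified by ELISA at 24 h. Data fitted bidirectionally against DMSO control, with parallel SRB total-protein staining for cytotoxicity.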

[7] = target: human Vitamin D Receptor (VDR), VDR (gene 7421) (UniProt P11473); experiment: ATG_VDR_TRANS: Attagene TRANS-FACTORIAL HepG2 Assay for human Vitamin D Receptor (VDR) (AID 2283022; active = hit-call score of the fitted dose curve at least 0.9, where 1 is the maximum)
Summary of the method: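 HepG2 cells were transiently transfected with multiple GAL4-UAS reporter units, so signal reflects exogenous chimeric receptor-Gal4 activity. After 24 h compound exposure, reporter mRNA was measured by RT-PCR, fluorescent labelling and capillary electrophoresis, fitted for gain of signal versus DMSO.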

[8] = read-out: Interleukin-8 (IL8), CXCL8 (gene 3576); experiment: BSK_3C_IL8: BioMAP Diversity Plus: 3C Assay for Interleukin-8 (IL8) Biomarker Activity (AID 2283020); conditions: primary human endothelial cells (HUVEC); actives raise or lower the signal
Summary of the method: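 Primary human umbilical vein endothelial cells were dosed for 24 h. IL-8 was quantified by ELISA and fitted bidirectionally against DMSO. Cytotoxicity was assessed in parallel cultures by SRB staining at 560 nm.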

[9] = read-out: Human Leukocyte Antigen - DR isotype (HLADR), HLA-DRA (gene 3122); experiment: BSK_3C_HLADR: BioMAP Diversity Plus: 3C Assay for Human Leukocyte Antigen - DR isotype (HLADR) Biomarker Activity (AID 2283019); conditions: primary human endothelial cells (HUVEC); actives raise or lower the signal
Summary of the method: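 Primary human umbilical vein endothelial cells (3C system) were dosed with compound and cell-surface HLA-DR was quantified by ELISA at 24 h. Activity was fitted bidirectionally against DMSO as negative control and baseline.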

[10] = target: human Retinoid X Receptor beta (RXRb), RXRB (gene 6257) (UniProt P28702); experiment: ATG_RXRb_TRANS: Attagene TRANS-FACTORIAL HepG2 Assay for human Retinoid X Receptor beta (RXRb) (AID 2283013; active = hit-call score of the fitted dose curve at least 0.9, where 1 is the maximum)
Summary of the method: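 HepG2 cells were transiently transfected with multiplexed GAL4-UAS reporters and a chimeric RXRb-Gal4 construct, then exposed for 24 h. Reporter mRNA was quantified by RT-PCR, FAM labeling, HpaI digestion and capillary electrophoresis; gain of signal was scored against DMSO.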

Measured: AC50

human Retinoid X Receptor beta (RXRb), RXRB (gene 6257), sequence (P28702 whole entry, looked up, the tested form may be a part): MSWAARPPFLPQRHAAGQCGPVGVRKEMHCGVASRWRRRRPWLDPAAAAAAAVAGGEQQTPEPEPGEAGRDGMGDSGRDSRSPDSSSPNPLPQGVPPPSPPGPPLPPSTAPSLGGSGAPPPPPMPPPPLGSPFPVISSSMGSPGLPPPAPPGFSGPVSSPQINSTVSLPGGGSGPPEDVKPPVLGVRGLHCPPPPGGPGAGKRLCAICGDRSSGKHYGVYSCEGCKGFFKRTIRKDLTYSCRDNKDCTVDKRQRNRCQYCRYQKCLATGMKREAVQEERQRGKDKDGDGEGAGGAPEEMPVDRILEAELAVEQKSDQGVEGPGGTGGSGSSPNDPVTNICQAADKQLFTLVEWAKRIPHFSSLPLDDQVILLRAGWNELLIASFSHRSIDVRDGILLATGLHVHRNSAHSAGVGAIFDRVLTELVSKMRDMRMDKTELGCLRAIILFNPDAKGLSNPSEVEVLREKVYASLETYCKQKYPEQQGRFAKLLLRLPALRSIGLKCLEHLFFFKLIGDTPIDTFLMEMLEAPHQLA
human Vitamin D Receptor (VDR), VDR (gene 7421), sequence (P11473 whole entry, looked up, the tested form may be a part): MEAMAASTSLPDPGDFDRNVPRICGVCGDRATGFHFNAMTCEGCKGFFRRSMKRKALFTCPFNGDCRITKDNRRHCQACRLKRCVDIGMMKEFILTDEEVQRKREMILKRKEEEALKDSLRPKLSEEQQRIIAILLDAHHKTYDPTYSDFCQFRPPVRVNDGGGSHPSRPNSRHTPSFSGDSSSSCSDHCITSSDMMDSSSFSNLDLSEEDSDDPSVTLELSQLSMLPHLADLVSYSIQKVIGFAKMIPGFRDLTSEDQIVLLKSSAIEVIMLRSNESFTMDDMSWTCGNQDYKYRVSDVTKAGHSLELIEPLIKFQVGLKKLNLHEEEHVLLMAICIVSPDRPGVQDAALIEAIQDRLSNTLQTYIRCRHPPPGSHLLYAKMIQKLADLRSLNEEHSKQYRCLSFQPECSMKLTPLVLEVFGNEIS
E-selectin (Homo sapiens), sequence (P16581 whole entry, looked up): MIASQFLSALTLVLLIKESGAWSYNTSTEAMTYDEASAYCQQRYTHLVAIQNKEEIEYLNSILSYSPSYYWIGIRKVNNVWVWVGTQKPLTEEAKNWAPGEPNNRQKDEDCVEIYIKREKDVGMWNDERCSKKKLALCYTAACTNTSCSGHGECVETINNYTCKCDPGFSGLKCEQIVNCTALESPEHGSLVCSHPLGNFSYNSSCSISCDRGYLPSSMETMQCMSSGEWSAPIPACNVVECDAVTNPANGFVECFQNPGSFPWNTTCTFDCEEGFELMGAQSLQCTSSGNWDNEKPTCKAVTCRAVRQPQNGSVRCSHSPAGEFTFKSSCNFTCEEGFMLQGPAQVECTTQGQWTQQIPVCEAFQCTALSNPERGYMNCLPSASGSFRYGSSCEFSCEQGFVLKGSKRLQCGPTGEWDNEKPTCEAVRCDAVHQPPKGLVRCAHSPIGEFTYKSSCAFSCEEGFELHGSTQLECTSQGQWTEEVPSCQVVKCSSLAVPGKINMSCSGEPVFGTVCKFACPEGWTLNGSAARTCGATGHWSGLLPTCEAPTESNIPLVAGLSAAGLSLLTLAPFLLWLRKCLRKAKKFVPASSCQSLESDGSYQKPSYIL
Retinoic acid receptor RXR-alpha (Homo sapiens), sequence (P19793 whole entry, looked up, the tested form may be a part): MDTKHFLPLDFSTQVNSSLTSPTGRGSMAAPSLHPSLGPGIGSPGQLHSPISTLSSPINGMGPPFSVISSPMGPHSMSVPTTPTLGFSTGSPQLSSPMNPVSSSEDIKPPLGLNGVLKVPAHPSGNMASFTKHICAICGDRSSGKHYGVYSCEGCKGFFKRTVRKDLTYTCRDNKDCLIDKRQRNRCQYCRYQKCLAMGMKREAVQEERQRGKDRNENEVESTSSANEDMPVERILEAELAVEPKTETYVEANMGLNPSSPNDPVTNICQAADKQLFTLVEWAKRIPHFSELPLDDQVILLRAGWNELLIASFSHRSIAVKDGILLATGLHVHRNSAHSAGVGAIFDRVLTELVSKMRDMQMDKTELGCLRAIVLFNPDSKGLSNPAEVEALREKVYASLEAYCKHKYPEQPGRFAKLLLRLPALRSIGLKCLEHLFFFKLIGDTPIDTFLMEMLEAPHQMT

CC(C)c1cccc(C(C)C)c1N1C(=O)c2ccc(O)cc2C1=O
active: [2] 36.5 µM | [3] 20 µM | [5] 4.76 µM
inactive: [1] | [4] | [6] | [7]

COc1ccc(-n2nc(C(F)F)cc2-c2ccc(S(C)=O)cc2)cc1 (stereo unspecified)
inactive: [1] | [2] | [4] | [5] | [8] | [6] | [7]

CC(C)CCO
inactive: [1] | [2] | [3] | [4] | [5] | [8] | [6] | [7]

CCCCC(CC)COC(=O)CCCCCCCCC(=O)OCC(CC)CCCC (stereo unspecified)
inactive: [1] | [2] | [4] | [5] | [9] | [8] | [6]

On1ccccc1=S
inactive: [1] | [8] | [7]
active: [2] 18.3 µM | [4] 28.8 µM | [5] 30.8 µM | [6] 32 µM

COc1cccc(-c2ccc(/C=C\CN3CCCCCC3)cc2Cl)c1
inactive: [1] | [7]
active: [2] 28.6 µM | [4] 30.9 µM | [5] 25 µM | [9] 27.8 µM | [6] 34.3 µM

CC(=O)OC[C@H]1O[C@@](COC(C)=O)(O[C@H]2O[C@H](COC(C)=O)[C@@H](OC(C)=O)[C@H](OC(C)=O)[C@H]2OC(C)=O)[C@@H](OC(C)=O)[C@@H]1OC(C)=O
inactive: [1] | [2] | [3] | [4] | [5] | [6] | [7]

O=C(O)c1cccc(N(Cc2cccnc2)c2ccc(OC(F)F)c(OC(F)F)c2)c1
inactive: [1] | [2] | [4] | [5] | [8] | [6] | [7]
active: [9] 9.02 µM

CCN(C(=O)c1cc(C)cc(OC[C@H](C)Nc2ccncc2)c1)C(C)C
inactive: [1] | [2] | [4] | [5] | [9] | [6]

COc1ccc(/C=C/S(=O)(=O)NC(=O)c2ccc(C)cc2Cl)cc1
inactive: [1] | [2] | [4] | [5] | [9] | [8] | [6] | [7]

COC(=O)CC(=O)OC
inactive: [1] | [2] | [4] | [5] | [9] | [8] | [6] | [7]

C1=CCCC=CCCC=CCC1
inactive: [1] | [2] | [3] | [4] | [5] | [6]

Cn1c(=O)cc(Oc2ccc(F)cc2F)c2cnc(NCC(C)(C)O)nc21
active: [4] 3.14 µM
inactive: [1] | [2] | [3] | [5] | [6] | [7]

CCOc1cccc(-n2cc(C(=O)N3CCN(c4cc(C(=O)O)c5ccccc5c4)CC3)nc2-c2ccc(C)cc2)c1
active: [4] 23 µM | [5] 23.3 µM | [9] 15.3 µM | [6] 35.5 µM
inactive: [1] | [2] | [7]

CCOC(=O)c1ccc(C2CCC(NC[C@H](O)COc3ccc(O)c(NS(C)(=O)=O)c3)CC2)cc1 (stereo partly specified)
active: [1] 54.3 µM | [4] 27.9 µM | [9] 31.1 µM
inactive: [2] | [5] | [6]

CCCN(C1CCN(C(=O)C2CCNCC2)CC1)[C@@H]1CCc2ccc(OC)cc2C1
inactive: [1] | [2] | [4] | [5] | [9] | [8] | [6] | [7]

CCOC(=O)CC(CC(=O)OCC)(OC(C)=O)C(=O)OCC
inactive: [1] | [2] | [3] | [4] | [5] | [6] | [7]

CC(=O)c1ccc2c(c1)[C@H](NC(=O)c1ccc(F)cc1)[C@@H](O)C(C)(C)O2
inactive: [2] | [3] | [4] | [5] | [9] | [8] | [6]

O=C1CCC(N2C(=O)c3ccccc3C2=O)C(=O)N1 (stereo unspecified)
inactive: [2] | [3] | [4] | [5] | [9] | [6]

CC[C@H](C)C(=O)O[C@H]1C[C@@H](C)C=C2C=C[C@H](C)[C@H](CC[C@@H]3C[C@@H](O)CC(=O)O3)[C@H]21
active: [2] 31.6 µM | [3] 33.6 µM | [4] 24 µM | [5] 1.98 µM | [9] 31.5 µM | [8] 25.5 µM
inactive: [10] | [6] | [7]

CC1=CC(=O)CC(C)(C)C1
inactive: [2] | [4] | [5] | [9] | [8] | [6]

CCn1nc(Cc2ccccc2)cc1C1CCN(C[C@H]2C[C@H](N(C)[C@@H](C(=O)O)C(C)C)C[C@@H]2c2cccc(F)c2)CC1
inactive: [2] | [3] | [4] | [5] | [9] | [8] | [6] | [7]

CC(=O)OCCC(C)C
inactive: [2] | [4] | [5] | [9] | [6]

CCCCC(CC)COC(=O)c1ccc(C(=O)OCC(CC)CCCC)cc1 (stereo unspecified)
inactive: [2] | [3] | [4] | [5] | [8] | [6]

CNS(=O)(=O)c1cc(C(=O)N2CCC(CCN3C4CCC3CC(n3c(C)nc5ccccc53)C4)(c3cccc(F)c3)CC2)c(Cl)cc1F (stereo unspecified)
active: [4] 33.7 µM | [8] 29.4 µM
inactive: [2] | [5] | [6]

CC[C@H]1OC(=O)[C@H](C)[C@@H](O[C@H]2C[C@@](C)(OC)[C@@H](O)[C@H](C)O2)[C@H](C)[C@@H](O[C@@H]2O[C@H](C)C[C@H](N(C)C)[C@H]2O)[C@](C)(O)C[C@@H](C)C(=O)[C@H](C)[C@@H](O)[C@]1(C)O
inactive: [2] | [3] | [4] | [5] | [9] | [8] | [6] | [7]

O=P(OC(CCl)CCl)(OC(CCl)CCl)OC(CCl)CCl
inactive: [2] | [3] | [4] | [5] | [8] | [6]
active: [10] 26 µM

NC(=O)NO
inactive: [2] | [4] | [5] | [9] | [6] | [7]

Fc1ccccc1[C@@H](F)COC1CCC(Nc2ncnc3[nH]ncc23)CC1 (stereo partly specified)
inactive: [2] | [3] | [5] | [6] | [7]
active: [4] 30.2 µM | [9] 15.4 µM

Cc1ccc(C)c(O)c1
inactive: [2] | [4] | [5] | [6] | [7]

Cc1ccc(O)cc1
inactive: [2] | [3] | [4] | [5] | [6]

O=C(O)c1cccc(Oc2ccccc2)c1
inactive: [2] | [4] | [5] | [9] | [6] | [7]

O=c1n(CC2CO2)c(=O)n(CC2CO2)c(=O)n1CC1CO1 (stereo unspecified)
inactive: [5] | [6] | [7]
active: [2] 16.1 µM | [4] 20 µM | [9] 21.5 µM | [8] 13.2 µM

CC(C)(O)c1coc(S(=O)(=O)NC(=O)Nc2c3c(cc4c2CCC4)CCC3)c1
inactive: [10] | [2] | [3] | [4] | [5] | [6] | [7]

Clc1nc(Cl)c(Cl)c(Cl)c1Cl
active: [3] 29.2 µM
inactive: [2] | [4] | [5] | [6] | [7]

C[C@](N)(Cc1ccc(O)c(O)c1)C(=O)O
inactive: [10] | [2] | [3] | [4] | [5] | [8] | [6] | [7]

Cc1c(-c2cccnc2)c2ccccc2n1CCCCC(=O)O
inactive: [2] | [4] | [5] | [8] | [6]

CCCCCCc1ccc(O)cc1O
inactive: [7]
active: [2] 30.8 µM | [3] 33 µM | [4] 32.5 µM | [5] 16.2 µM | [9] 39 µM | [8] 32.4 µM | [6] 3.97 µM

C=CC(=C)CCC=C(C)C
inactive: [2] | [4] | [5] | [9] | [8] | [6] | [7]

CCOCCO
inactive: [2] | [4] | [5] | [8] | [6]

CC1(C)C(=O)N(Br)C(=O)N1Br
inactive: [2] | [4] | [5] | [9] | [8] | [6] | [7]

CCNc1ccccc1
inactive: [2] | [3] | [4] | [5] | [6] | [7]

CCOC(=O)COc1ccc2c(c1)CC(NCC(O)c1cccc(Cl)c1)CC2 (stereo unspecified)
inactive: [3]
active: [2] 31.4 µM | [4] 33.6 µM | [5] 28.2 µM | [9] 27.6 µM | [8] 32.1 µM | [6] 28.3 µM

Cc1ccc(N)cc1O
inactive: [2] | [3] | [4] | [5] | [9] | [6] | [7]

CCCC(=O)OCC
inactive: [2] | [4] | [5] | [9] | [8] | [6] | [7]

CC(C)CCCCCCCOC(=O)CCCCC(=O)OCCCCCCCC(C)C
inactive: [2] | [3] | [4] | [5] | [9] | [8] | [6] | [7]

CC(C)=CCCC(C)CCO (stereo unspecified)
inactive: [2] | [4] | [5] | [6]
